Source: PubChem BioAssay AID2100 (National Center for Advancing Translational Sciences (NCATS), 2009)
Among all 300,000 compounds or so, about 1,200 (0.4%) were called active. Not shown: some 3% with an inconclusive outcome. Calls come from the whole dose curve; as a rule, active = well fitted inhibition curve with a large enough effect; inconclusive = small, poorly fitted or top-dose-only effect, or another doubt; inactive = no such curve, though single readings can be large or run the other way. What follows is part of a selection rich in actives, with near analogues and random picks from the rest. A call without a number means that no potency is given here.

target: Lysosomal alpha-glucosidase (Homo sapiens) (UniProt P10253); assay: qHTS Assay for Inhibitors and Activators of Human alpha-Glucosidase Cleavage of Glycogen; details: recombinant GAA, glycogen substrate, Amplex Red glucose oxidase fluorescence; series mostly up to 76.3 µM;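 note: the screen sought inhibitors and activators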
Description: NIH Chemical Genomics Center [NCGC] NIH Molecular Libraries Probe Production Centers Network [MLPCN] MLPCN Grant: R03 MH084841-01 Assay Submitter (PI): Wei Zheng NCGC Assay Overview: Alpha-glucosidase is responsible for the hydrolysis of terminal, non-reducing 1,4-linked alpha-D-glucose residues, which releases alpha-D-glucose. It is a lysosomal hydrolase that is required for the degradation of a small percentage (1-3%) of cellular glycogen in humans. Deficiency of this enzyme results in glycogen-storage disease type II (GSDII), also referred to as Pompe disease, an autosomal recessive disorder. Structurally normal glycogen is accumulated in the lysosomes and cytoplasm in affected patients, primarily in muscle tissues. Excessive glycogen storage within lysosomes may interrupt normal functioning of other organelles and leads to cellular injury. In turn, this leads to enlargement and dysfunction of the entire organ involved (eg: cardiomyopathy and muscle weakness). It has been reported that the improper folding and trafficking of alpha-glucosidase resulting from genetic mutations may account for a significant number of Pompe patients. […] We optimized this alpha-glucosidase assay in 1536-well plate format for identification of novel small molecule inhibitors or activators with structures other than the sugar analogs in order to develop new pharmacological chaperones. Previous assays of alpha-Glucosidase have utilized a non-natural fluorescent substrate to probe enzyme activity. The present assay measures enzyme activity on glycogen using a coupled-assay system to glucose oxidase.
NCGC Assay Protocol Summary: This is an enzyme assay using glycogen from bovine liver (Sigma catalog #: G0885) as the substrate and recombinant human alpha-glucosidase as the enzyme preparation. Upon hydrolysis of the substrate, the glucose product can be detected using the Amplex Red Glucose Oxidase Assay Kit (Invitrogen catalog #: A22189). The product of this reaction can be read with a fluorescence plate reader with an excitation at 573 nm and an emission at 610 nm. Data were normalized to the controls for basal activity (without enzyme) and 100% activity (with enzyme). The AC50 values were determined from concentration-response data modeled with the standard Hill equation. Assay buffer for enzyme reaction: 50 mM citric acid (titrated with potassium phosphate to pH 5.0), 0.01% Tween-20 (pH 5.0 is an optimal condition for this enzyme assay) Assay buffer for Amplex Red reaction: Tris-HCl, pH 7.5 1536-well assay protocol for the alpha-glucosidase assay: (1) Add 2 ul/well alpha-glucosidase enzyme solution (4 nM final) (2) Add 23 nL compounds in DMSO solution. The final titration was 0.7 nM to 77 uM. (3) Add 1 ul of glycogen substrate solution (30 ug) (4) Incubate at 37 C for 40 min (5) Add 2 ul tris-HCl buffer with Amplex Red reagents (6) Incubate 45 min at room temperature. (7) Detect the assay plate in a ViewLux plate reader (PerkinElmer) with Ex=573 nm and Em=610nm. Keywords: Alpha-glucosidase, Pompe Disease, pharmacological chaperone, chaperone therapy, high throughput screening, alpha-glucosidase inhibitor, MLSMR, MLSCN, NIH Roadmap, qHTS and NCGC
Potency is the fitted concentration of half-maximal effect.

SMILES | Potency
N#C/C=C\Oc1ccc(Cl)cc1N | 9.92 µM (active)
Cc1cc(C)c2c(-n3cccc3)c(C(=O)NNS(=O)(=O)c3ccc(F)cc3)sc2n1 | 31.6 µM (active)
NS(=O)(=O)c1ccc(Nc2nc(-c3ccccc3)cs2)cc1 | inactive
S=C(NCCc1ccccc1)N1CCCCC1 | inactive
Cn1cnc([N+](=O)[O-])c1Sc1n[nH]c(N)n1 | inactive
COc1ccc2c(Sc3ccc(C)cc3)c(C(=O)NC(C)c3ccccc3)[nH]c2c1 (stereo not given) | inactive
O=C(Cc1c(Cl)cccc1Cl)NC1CC1 | inactive
COC(=O)c1sccc1NC(=S)Nc1ccc(C)cc1 | inactive
OCCN(Cc1ccccc1)Cc1ccc(Cl)cc1 | inactive
O=C(Nc1ccccc1-c1nc2ccccc2[nH]c1=O)c1cccs1 | inactive
Cc1ccc(Nc2ccccc2N)cc1 | 50.1 µM (active)
CCOc1ccc(N2CC(C)Cn3c2nc2c3c(=O)n(Cc3c(F)cccc3Cl)c(=O)n2C)cc1 (stereo not given) | inactive
COC(=O)c1cc(S(=O)(=O)N2CCN(c3cc(Cl)ccc3C)CC2)c[nH]1 | inactive
CN1C(=O)c2cccc3c(N)ccc(c23)C1=O | inactive
CCc1ccc(C(=O)CC2(O)C(=O)N(CCc3ccccc3)c3ccc(Br)cc32)cc1 (stereo not given) | inactive
Cc1cc(N/N=C/c2ccccc2F)c2ccccc2n1 | inactive
O=C(CN1CCN(c2ccc(O)cc2)CC1)Nc1ccc(-c2ccccc2)cc1 | 10 µM (active)
COc1ccc(Cn2c(=O)n(-c3ccccc3C)c(=O)c3c4c(sc32)CN(C(C)=O)CC4)cc1 | inactive
CCOc1ccc(CNC(=O)C2CCN(c3nnc(-n4cccc4CNc4ccc(C)cc4)s3)CC2)cc1OC | 31.6 µM (active)
COC(=O)c1sccc1NC(=O)CCC1CCCC1 | inactive
CCN(CC)S(=O)(=O)c1nnc(NC(=O)COc2ccccc2Cl)s1 | inactive
CCc1nn(CC(=O)N2CCN(c3ccc(Cl)cc3)CC2)c(=O)c2cc3occc3n12 | inactive
Oc1ccc(/C=N/Nc2ccc(C(F)(F)F)cn2)cc1O | 3.52 µM (active)
Cc1cccc(C(=O)NCCc2nc3ccccc3n2Cc2ccccc2Cl)c1 | inactive
C=CCNC(=S)NNc1ncnc2sc3c(c12)CC(C)(C)OC3 | 11.2 µM (active)
CC(C)Cn1c(=O)c2ccccc2n2c(CCC(=O)N3CCN(c4cccc(Cl)c4)CC3)nnc12 | inactive
COc1ccccc1CNC(=O)CCn1c(=O)c2ccccc2n(CC(=O)Nc2cccc(Cl)c2)c1=O | inactive

SMILES | Potency
O=C(COC(=O)c1ccccc1C(=O)N1CCN(c2ccccc2)CC1)NCc1ccccc1 | inactive
CCn1c2ccccc2c2cc(NC(=S)N3CCOCC3)ccc21 | 12.5 µM (active)
CCc1ccc(NC(=O)N2CCN(c3ccccc3)CC2)cc1 | inactive
O=S(=O)(NCCc1nnc2ccc(SCc3ccc(Cl)cc3Cl)nn12)c1ccccc1 | inactive
O=C(CCc1ccccc1)NNC(=O)c1ccc(Br)cc1 | inactive
O=C(CN1CCOCC1)Nc1ccccc1 | inactive
CCOc1ccc(CNC(=O)C2CCCN(S(=O)(=O)N(CC)c3ccc(OCC)cc3)C2)cc1 (stereo not given) | inactive
C/C(=N\Nc1nc2ccccc2[nH]1)c1cccs1 | 25.1 µM (active)
Cc1ccc(C(=O)NNC(=O)c2cccs2)cc1 | inactive
CC/C(C)=N/Nc1nc2sc3c(c2c(=O)[nH]1)CC(C)(C)OC3 | inactive
CCn1cc(C(=O)NCCc2ccccc2)c(=O)c2cc(S(=O)(=O)N3CCCCCC3)ccc21 | inactive
Cc1ccc(NNC(=O)c2cccs2)cc1Cl | 14.1 µM (active)
Cc1nn(C(C)C(=O)NCCc2ccccc2)c(=O)c2c1sc1ccccc12 (stereo not given) | inactive
COc1ccccc1C1=Nc2cccc3cccc(c23)N1 | 17.6 µM (active)
CCN(CC)S(=O)(=O)c1cc([N+](=O)[O-])ccc1N=Nc1c(O)n(C)c2ccccc12 | inactive
Cc1cc(C)n2nc(C(=O)Oc3ccc4c(c3)OCO4)nc2n1 | 12.5 µM (active)
CCOc1ccc(N(CC)S(=O)(=O)N2CCCC(C(=O)NCc3ccc(SC)cc3)C2)cc1 (stereo not given) | inactive
CCCS(=O)(=O)Nc1c(C(=O)O)[nH]c2ccccc12 | 3.55 µM (active)
Cc1nc(NNC(=O)c2ccccc2)cc(-c2ccccc2)n1 | 22.4 µM (active)
CCS(=O)(=O)N1CCc2cc(C(=O)N3CCN(c4ccccc4OC)CC3)ccc21 | inactive
Cc1ccc(Cn2c(CCCNC(=O)C3CCCCC3)nc3ccccc32)cc1 | inactive
Cc1cc(C)c2c(-n3cccc3)c(NC(=O)OCc3ccccc3)sc2n1 | inactive
O=C(CN1CCN(c2ccccc2)CC1)Nc1ccc(F)cc1 | inactive
O=C(CS(=O)(=O)c1ccc(C(F)(F)F)cn1)NNC(=O)c1ccccc1 | inactive
O=C(Nc1nc2c(s1)CCCC2)c1ccccc1F | inactive
O=C(Nc1cc(N2CCOCC2)ncn1)NC1(C(F)(F)F)Oc2ccc(Cl)cc2O1 (stereo not given) | 11.1 µM (active)
COc1cccc(NC(=O)N(Cc2cn(C)c3ccccc23)C2CCCCCC2)c1 | inactive

SMILES | Potency
O=C(Nc1ccccc1)Nc1ccc(C(F)(F)F)cn1 | inactive
COc1ccccc1C(=O)NCCn1cc(SCc2ccccc2Cl)c2ccccc21 | inactive
COc1ccc(-c2noc(CSc3nc4ccc(C)cc4[nH]3)n2)cc1 | inactive
CCC(O)CNc1nc(-n2nc(C)cc2C)nc2sc3c(c12)CC(C)(C)OC3 (stereo not given) | inactive
CCOc1ccc(N(CC)S(=O)(=O)N2CCCC(C(=O)Nc3ccc(C(C)=O)cc3)C2)cc1 (stereo not given) | inactive
CSc1nc(Nc2ccc(F)cc2)cc(-c2ccccc2)n1 | inactive
Cc1ccc(/C=N/NC(=O)CSc2nc3ccccc3o2)cc1 | inactive
COC(=O)c1cccc(Cn2nnc3sc4c(c3c2=O)CCC(C(C)(C)C)C4)c1 (stereo not given) | inactive
CC1=C(C(=O)OCC2CCCCC2)C(c2c(F)cccc2Cl)CC(=O)N1 (stereo not given) | inactive
COc1ccc2[nH]c3c(c2c1)CCN(C(=O)CCC1CCCC1)C3c1ccc(F)cc1 (stereo not given) | inactive
COc1ccc(N2CCN(S(=O)(=O)c3ccc4c(c3)NC(=O)C(C)C(=O)N4)CC2)cc1 (stereo not given) | inactive
CC(=O)Nc1ccc(S(=O)(=O)NNC(=O)CCc2ccccc2)cc1 | inactive
c1cnn(-c2cc(N3CCOCC3)ncn2)c1 | inactive
CCCOc1cccc(C(=O)Nc2cccc(NC(=O)c3ccc(C(C)(C)C)cc3)c2)c1 | inactive
CCOc1ccc(-n2c(O)c(/C=N/Nc3nnc(C)c(=O)[nH]3)c3ccccc3c2=O)cc1 | 39.8 µM (active)
CCCOc1ccc(N/C=C/C(=O)C(C)(C)C)cc1 | 31.6 µM (active)
COC(=O)Nc1sc2nc(C)cc(C)c2c1-n1cccc1 | inactive
COc1ccc(S(=O)(=O)c2cn(C)c3cc(N4CCCCC4)c(F)cc3c2=O)cc1 | inactive
CCOc1ccc(N/C=C/C(=O)c2cc(OC)c(OC)c(OC)c2)cc1 | inactive
COc1cc2ccccc2cc1C(=O)Nc1ccc(N2CCOCC2)cc1 | inactive
Fc1ccccc1N=C1Nc2cccc3cccc1c23 | inactive
COc1ccccc1CNC(=O)c1ccc(NC(=O)N2CC(C)Sc3ccccc32)cc1 (stereo not given) | inactive
O=C(Nc1ccc2nc(SCCOc3ccccc3Cl)sc2c1)c1ccco1 | inactive
Cc1csc(NC(=O)NC2(C(F)(F)F)Oc3ccccc3O2)n1 | 8.84 µM (active)
CCOc1ccc(N(CC)C(=O)c2noc3c2COc2ccc(C)cc2-3)cc1 | inactive
COc1ccccc1C(=O)Nc1c(C(=O)N(C)Cc2ccccc2)sc2nc(C)c(Cl)c(C)c12 | inactive
O=C(NNC(=O)c1ccc(Cl)cc1Cl)c1cccs1 | inactive

SMILES | Potency
Cc1c(C(=O)N2CCCC2)oc2c1-c1nn(CC(=O)NCc3ccc(OC(C)C)cc3)cc1CC2 | inactive
CNC(=S)Nc1ccc([N+](=O)[O-])cc1 | inactive
COc1ccc(CNC(=O)COCc2cc(-c3cccs3)on2)cc1OC | inactive
Oc1ccc(Br)cc1/C=N/Nc1ccccn1 | inactive
Nc1ccc(-c2sc(N)nc2-c2ccccc2)cc1 | 14 µM (active)
O=C(O)C1CCN(c2ccc([N+](=O)[O-])cc2[N+](=O)[O-])CC1 | inactive
CSc1nc(-c2ccccc2Cl)nc2c1Cc1c(CO)cnc(C)c1O2 | inactive
CCCC(=O)Nc1c(O)c2ccccc2[nH]c1=O | inactive
Cc1ccc(CCNC(=O)C2CCN(c3nnc(-n4cccc4CNc4ccc(C)cc4)s3)CC2)cc1 | inactive
CCOC(=O)c1c(NC(=S)NC)sc2c1CCCC2 | inactive
CC(=O)Oc1cccc(N2C(=O)C3CC=C(Cl)CC3C2=O)c1 (stereo not given) | inactive
CCc1cccc(NC(=O)CN(C)S(=O)(=O)c2ccc3[nH]c4c(c3c2)CCCC4)c1 | inactive
Cc1ccccc1CNC(=O)CCCn1nc(C)c2sc3ccccc3c2c1=O | inactive
Cc1ccc(Nc2c(-c3ccc(C)s3)nc3ccccn23)cc1 | inactive
CCOC(=O)c1c(C)oc2ccc(N(C(=O)c3ccncc3)S(=O)(=O)c3ccc(CC)cc3)cc12 | inactive
C/C(=N\O)C1(C)N(O)C(C)(C)C(c2ccc(Br)cc2)=[N+]1[O-] (stereo not given) | 6.26 µM (active)
CCc1ccc(NC(=O)CCS(=O)(=O)c2cc3c(cc2Cl)NC(=O)CO3)cc1 | inactive
COc1ccc(S(=O)(=O)Nc2cc3c(C(=O)OC(C)C)c(C)oc3c3ccccc23)cc1 | inactive
CCOC(=O)c1oc2ccc(S(=O)(=O)n3nc(-c4ccccc4OC)cc3N)cc2c1C | inactive
COc1ccc(NC(=O)CSc2nc3ncccc3[nH]2)c(OC)c1 | inactive
Cc1c(CC(=O)N2CCN(C(=O)C3COc4ccccc4O3)CC2)c(=O)oc2c(O)c(O)ccc12 (stereo not given) | 6.31 µM (active)
CCc1ccc(NC(=O)c2sc3nc4c(cc3c2N)CN(CC)CC4)cc1 | inactive
Cc1ccc(Nc2nnc(SCc3ccccc3)s2)cc1 | inactive
Cn1cnc([N+](=O)[O-])c1Nc1ccccc1O | 7.88 µM (active)
